The source of these data is PubChem BioAssay (Tox21).

“And” between values parts separate entries of the source, which are not always exact repeats. Equal entries are not always repeated. Inconclusive results are not listed. Where a structure was tested more than once in an assay, its records may differ in their call. The source made the active and inactive calls. Unless noted, calls follow the shape of the dose curve; as a rule, active = well fitted curve in the direction sought with a large enough effect in the repeat runs; inconclusive = weak or mixed curves; inactive = no such curve, though single readings can be large; an effect the other way counts as inactive or inconclusive.

A short description of assay [1]: qHTS assay to identify small molecule agonists of H2AX (AID 1224845; active = well fitted activation curve with a large enough effect in the signal ratio in the repeat runs, not every such curve was filed as active; the % refers to the signal ratio; also: potency is read from the fitted curve at half-maximal effect). A digest of the protocol: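 Wild-type CHO-K1 cells, plated overnight, exposed 3hr at 37C to 15 concentrations (0.76% DMSO final). Lysed, then HTRF anti-pH2AX (S139) cryptate and anti-H2AX-d2 antibodies, 24 hr room temperature; 665/620 nm emission read.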
Assay [2] in a line: qHTS RealTime-Glo MT Cell Viability Assay in HepG2 cells - 24 hour (AID 1224867). Also: nearly all actives have a fitted effect of over 50% in size. Also: potency is read from the fitted curve at half-maximal effect. In outline: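 HepG2 cells were seeded at 600 cells/well together with NanoLuc luciferase and a cell-permeant prosubstrate, preincubated 5 h at 37 C/5% CO2, then pin-dosed with compounds in DMSO. Nonlytic luminescence from viable cells was read at each time point.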
(In general: Quantitative high-throughput screening tests each substance at several concentrations.)

Assay [3] in a line: qHTS RealTime-Glo MT Cell Viability Assay in HEK293 cells - 32 hour (AID 1224868). Also: nearly all actives have a fitted effect of over 50% in size. Also: potency is read from the fitted curve at half-maximal effect. As to activity change, negative = cytotoxic: top concentration of the series differs between compounds. In outline: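 HEK293 cells were seeded at 600 cells/well together with NanoLuc luciferase and cell-permeant prosubstrate, preincubated 5 h at 37 C/5% CO2, then given compound in DMSO by pintool. Luminescence from viable-cell prosubstrate reduction was read repeatedly over 40 h.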
The nature of assay [4]: A CellTox Green Cytotoxicity Assay to monitor cytotoxicity in HEK293 cells - 0 hour (AID 1224869). Also: nearly all actives have a fitted effect of over 50% in size. A digest of the protocol: (§1)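 Fluorescence intensity, read at 0, 8, 16, 24, 32 and 40 h of compound treatment, reflected dye binding to DNA of dead HEK293 cells; compounds (23 nL, DMSO) were added 5 h after plating cells with reagent.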
A short description of assay [5]: qHTS RealTime-Glo MT Cell Viability Assay in HepG2 cells - 40 hour (AID 1224870). Also: nearly all actives have a fitted effect of over 50% in size. Also: potency is read from the fitted curve at half-maximal effect. A digest of the protocol:
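HepG2 cells (600/well) mixed with RealTime-Glo MT reagent, settled 5 h at 37 C/5% CO2 before compound addition. Nonlytic NanoLuc luminescence from viable-cell prosubstrate reduction read repeatedly during 40 h treatment at 37 C.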

Assay [6] is described as follows: A CellTox Green Cytotoxicity Assay to monitor cytotoxicity in HEK293 cells - 40 hour (AID 1224871). Also: nearly all actives have a fitted effect of over 45% in size. Also: potency is read from the fitted curve at half-maximal effect. In outline: as §1
Assay [7] can be described thus: qHTS assay to identify small molecule agonists of the hypoxia (HIF-1) signaling pathway (AID 1224846; active = well fitted activation curve with a large enough effect in the signal ratio in the repeat runs, not every such curve was filed as active; the % refers to the signal ratio). A digest of the protocol:
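A low-serum medium (0.5% dialyzed FBS) holding 2,000 HRE-bla ME-180 cells per well is preincubated for 5 hrs, dosed with compounds by pintool, and kept a further 17 hrs at 37C, 5% CO2 before CCF4-AM FRET detection of beta-lactamase.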

Assay [8] in a line: qHTS assay to identify small molecule agonists of H2AX - cell viability counter screen (AID 1224847; calls by dose curve; also: nearly all actives have a fitted effect of over 30% in size; also: potency is read from the fitted curve at half-maximal effect; as to activity change, negative = cytotoxicity: top concentration of the series differs between compounds). In outline: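 Cells plated first: CHO-K1, 1000 per well in 10% FBS medium, incubated overnight at 37C. Then 15-point compound titration added (final DMSO 0.76%) for 3 hr. Finally CellTiter-Glo added and luminescence read.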
The nature of assay [9]: qHTS assay to identify small molecule antagonists of the estrogen related receptor (ERR) signaling pathway from Tox21 library (AID 1224848). Also: nearly all actives have a fitted effect of over 50% in size. Also: potency is read from the fitted curve at half-maximal effect. A digest of the protocol: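 ERR reporter cell line (from NTP) seeded 2,000 cells/well, rested 6 h at 37 C/5% CO2, then pin-dosed with compounds in DMSO. After 18 h at 37 C, ONE-Glo added; luminescence read after 30 min at room temperature.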

Assay [10] is described as follows: qHTS assay to identify small molecule agonists of the estrogen related receptor (ERR) signaling pathway from Tox21 library (AID 1224849; calls by dose curve; also: nearly all actives have a fitted effect of over 15% in size). Particulars: ERR reporter cell line, ONE-Glo luciferase, 18 h; at 92.4 µM (top of the series) unless noted. A digest of the protocol:
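Screening used an NTP-provided ERR luciferase cell line. Compounds in DMSO were added 6 h after seeding and left 18 h at 37 C before a 30 min ONE-Glo step and luminescence reading.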
% is scaled to controls: 0 for no effect and ±100 for the full control effect.

Consider `CCO[Si](CCCSSSSCCC[Si](OCC)(OCC)OCC)(OCC)OCC`, for which the Potency result in assay [1], in [2], in assay [3], in [4] and in [5] was “inactive” in each case.

`CC(=O)Oc1ccc(C2(c3ccc(OC(C)=O)cc3)Oc3ccccc3NC2=O)cc1`: the Potency entry in [1], in [2], in assay [4], in assay [5] and in assay [6] was “inactive” throughout.

Take `CC(C)C(=O)OCc1ccccc1`: the outcome in assay [7] was inactive. Also, the Potency entry in assay [8], in assay [2], in assay [4] and in [5] was “inactive” each time.

Take `Cc1ccc(N)cc1O`: in [7], the molecule was called inactive. Further, the Potency result in assay [2], in assay [4], in assay [5] and in assay [6] was “inactive” throughout.

Turning to `CN(C)CCCN1c2ccccc2Sc2ccc(C(F)(F)F)cc21`, in assay [7], the molecule was called inactive. Also, the Potency entry in [8] and in assay [4] was “inactive” throughout. Further, the Potency in assay [3] is 21.3 µM (active); in assay [6], 26.8 µM (active).

Turning to `C=CC(=C)CCC=C(C)C`, the outcome in assay [7] was inactive. Moreover, the Potency result in assay [2], in assay [3], in [4], in [5] and in assay [6] was “inactive” in each case.

Turning to `NC(=O)C(=O)N/N=C/c1ccc([N+](=O)[O-])o1`, the call in [7] was inactive. Also, the Potency result in [2], in [4], in [5] and in [6] was “inactive” in each case.

In the case of `COCC(=O)O[C@]1(CCN(C)CCCc2nc3ccccc3[nH]2)CCc2cc(F)ccc2[C@@H]1C(C)C`, the Potency is 49.2 µM (active) in assay [1]; 13.4 µM (active) in [2]; 6.74 µM (active) in assay [3]; 10.7 µM (active) in assay [5]; 19 µM (active) in assay [6]. Besides, the Potency result in [4] is “inactive”.

Take `CCCCN(CCCC)CCC(O)c1cc2c(Cl)cc(Cl)cc2c2cc(C(F)(F)F)ccc12` (centres undefined): the Potency result in assay [1], in assay [3], in [4] and in [6] was “inactive” each time.

With `COC(=O)CC(C)CCC=C(C)C` (centres undefined), the molecule was classed as inactive in assay [7]. Besides, the Potency result in assay [8], in assay [9], in [2], in assay [3], in assay [4] and in assay [5] was “inactive” each time. In assay [6], the Potency result was “inactive”. Besides, in assay [10], the activity change, positive = activation is 1.82% (inactive).

As for `O=S(=O)(O)c1cc(S(=O)(=O)O)c2ccc3c(S(=O)(=O)O)cc(S(=O)(=O)O)c4ccc1c2c43`, in [7], the activation was -0.0206% [at 15.8 µM] (inactive). The values for the activity change, negative = cytotoxicity in [8] and in [2] were 4.65% [at 31.6 µM] (inactive) and 3.52% [at 15.8 µM] (inactive), respectively. Besides, in [9], the activity, negative = inhibition was 17.9% [at 19 µM] (inactive). Also, in [10], the activity change, positive = activation is 9.26% [at 19 µM] (inactive). Also, the activity change, negative = cytotoxic in assay [3] was 2.34% [at 15.8 µM] (inactive); in [5] it was 8.14% [at 15.8 µM] (inactive). The cytotoxicity in assay [4] was -7.26% [at 15.8 µM] (inactive). Also, the cytotoxicity increase in assay [6] is -6.93% [at 15.8 µM] (inactive).

`O=C1NC2CCCCN2C12CCN(CCCN1c3ccccc3CCc3ccc(Cl)cc31)CC2` (centres undefined): the outcome in assay [7] was inactive. Also, the Potency in [9] is 23.7 µM (active); in assay [2], 23.9 µM (active); in assay [3], 9.52 µM (active); in [5], 23.9 µM (active); in assay [6], 21.3 µM (active). Further, the activity change, positive = activation in assay [10] is -64.1% [at 42.5 µM] (inactive). Also, in assay [4], the Potency entry was “inactive”.

For the molecule `c1ccc(Sc2ccccc2)cc1`, the outcome in [7] was inactive. Moreover, the Potency result in assay [8], in assay [2], in assay [4] and in assay [5] was “inactive” in each case.

As for `O=C(O)Cc1ccc(OCCNC[C@H](O)c2ccccc2)cc1`, the result in [7] was inactive. The Potency entry in assay [8], in assay [2], in assay [3], in assay [4], in [5] and in assay [6] was “inactive” in each case.

Take `O=C(c1ccccc1)c1cc(Cl)ccc1O`: in assay [7], the molecule was classed as inactive. Moreover, the Potency entry in assay [9], in assay [2], in [4] and in assay [5] was “inactive” each time. Besides, the activity change, positive = activation in assay [10] is -10.3% (inactive).

`CN1CCN(C2Cc3ccccc3Sc3ccc(Cl)cc32)CC1` (centres undefined): the Potency entry in assay [8] and in assay [4] was “inactive” in each case. Besides, the Potency in [9] was 26.6 µM (active); in assay [2], 23.9 µM (active); in assay [6], 21.3 µM (active). For the same molecule, in assay [10], the activity change, positive = activation was -28.3% [at 42.5 µM] (inactive).

Take `CCN(CC)CCOC(=O)C1(C2CCCCC2)CCCCC1`: the results for the Potency in [8] and in assay [6] were 49.2 µM (active) and 23.9 µM (active), respectively. Further, the Potency result in [2], in assay [4] and in assay [5] was “inactive” each time.

As to `O=C1NCN(c2ccccc2)C12CCN(CCCC(c1ccc(F)cc1)c1ccc(F)cc1)CC2`, the Potency in assay [8] is 49.2 µM (active); in assay [9], 21.1 µM (active); in assay [2] it was 6.74 µM (active); in assay [3], 19 µM (active); in assay [5], 6.74 µM (active); in assay [6], 23.9 µM (active). Besides, in assay [10], the activity change, positive = activation is -32.9% [at 42.5 µM] (inactive). For the same molecule, in assay [4], the Potency result is “inactive”.

`c1cc(OCC2CO2)cc(OCC2CO2)c1` (centres undefined): the Potency entry in assay [8], in [2], in assay [4] and in assay [6] was “inactive” in each case. The Potency in assay [3] was 17.2 µM (active).

With `CN(C)CCCN1c2ccccc2CCc2ccccc21`, the Potency result in assay [8], in assay [2], in assay [3], in assay [4] and in assay [5] was “inactive” each time. Moreover, the Potency in [6] was 43.6 µM (active) and inactive.

With `c1ccc(Nc2cccc3ccccc23)cc1`, the Potency in [8] is 115 µM (active) and 113 µM (active). In addition, the Potency entry in assay [9], in [2], in assay [3], in [4] and in assay [5] was “inactive” throughout. Also, in assay [10], the activity change, positive = activation was -11.6% (active).

For the molecule `COc1cc(C(C)C)c2c(c1)S(=O)(=O)N(COc1cc(=O)n3cccc(OCCN4CCCCC4)c3n1)C2=O`, in [8], the Potency is 24 µM (active). For the same molecule, the activity change, negative = cytotoxicity in assay [2] is -8.66% [at 15.8 µM] (inactive). Besides, in assay [4], the cytotoxicity was -2.82% [at 15.8 µM] (inactive). The activity change, negative = cytotoxic in assay [5] was -2.06% [at 15.8 µM] (inactive).

Consider `CC(C)(c1cc(Br)c(OCCO)c(Br)c1)c1cc(Br)c(OCCO)c(Br)c1`, for which the Potency in assay [8] is 87.8 µM (active); in assay [9], 11.9 µM (active); in [3], 13.5 µM (active). Also, the activity change, positive = activation in [10] is -67.7% (inactive). The Potency result in [4] is “inactive”.

With `CO[C@H]1C=CO[C@@]2(C)Oc3c(C)c(O)c4c(O)c(cc(O)c4c3C2=O)NC(=O)/C(C)=C\C=C/[C@H](C)[C@H](O)[C@@H](C)[C@@H](O)[C@@H](C)[C@H](OC(C)=O)[C@@H]1C`, the Potency entry in assay [8], in assay [2], in assay [3], in [4], in [5] and in assay [6] was “inactive” throughout. For the same molecule, the activity change, positive = activation in assay [10] was -31.9% (inactive).

Regarding `CCCCOc1ccc(C(=O)CCN2CCCCC2)cc1`, the Potency result in assay [8] and in [4] was “inactive” throughout. Besides, the Potency was 21.3 µM (active) in [2], 16.9 µM (active) in [3], 6.74 µM (active) in assay [5] and 19 µM (active) in assay [6].
